Data: PubChem BioAssay (Tox21)
Values joined by “and” are separate entries in the source; they are usually repeats but may differ in a detail not shown here. Identical values can stand only once. Inconclusive results are not listed. Entries that show only a call come without a potency. Some structures have more than one record in an assay (separate samples or runs), and their calls can disagree. Active and inactive are the calls of the source. Unless noted, calls follow the shape of the dose curve; as a rule, active = well fitted curve in the direction sought with a large enough effect in the repeat runs; inconclusive = weak or mixed curves; inactive = no such curve, though single readings can be large; an effect the other way counts as inactive or inconclusive.

What was measured:
[1] = qHTS assay to identify small molecule antagonists of the sonic hedgehog signaling (Shh) pathway (AID 1259369; calls by dose curve; also: nearly all actives have a fitted effect of over 45% in size; also: potency is read from the fitted curve at half-maximal effect)
Procedure, shortened: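 NIH/3T3 stable Gli1-Luc clone, 2,000 cells/well, 4hr settle; cpd + conditioned medium 24hr; Luc reagent 30min RT; luminescence.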

[2] = target: Estrogen receptor beta (Homo sapiens) (UniProt Q92731); assay: qHTS assay to identify small molecule agonists of the estrogen receptor beta (ER-beta) signaling pathway (AID 1259377; active = well fitted activation curve with a large enough effect in the signal ratio in the repeat runs, not every such curve was filed as active; the % refers to the signal ratio)
Chain of Estrogen receptor beta (Homo sapiens) (Q92731 whole entry, looked up, the tested form may be a part): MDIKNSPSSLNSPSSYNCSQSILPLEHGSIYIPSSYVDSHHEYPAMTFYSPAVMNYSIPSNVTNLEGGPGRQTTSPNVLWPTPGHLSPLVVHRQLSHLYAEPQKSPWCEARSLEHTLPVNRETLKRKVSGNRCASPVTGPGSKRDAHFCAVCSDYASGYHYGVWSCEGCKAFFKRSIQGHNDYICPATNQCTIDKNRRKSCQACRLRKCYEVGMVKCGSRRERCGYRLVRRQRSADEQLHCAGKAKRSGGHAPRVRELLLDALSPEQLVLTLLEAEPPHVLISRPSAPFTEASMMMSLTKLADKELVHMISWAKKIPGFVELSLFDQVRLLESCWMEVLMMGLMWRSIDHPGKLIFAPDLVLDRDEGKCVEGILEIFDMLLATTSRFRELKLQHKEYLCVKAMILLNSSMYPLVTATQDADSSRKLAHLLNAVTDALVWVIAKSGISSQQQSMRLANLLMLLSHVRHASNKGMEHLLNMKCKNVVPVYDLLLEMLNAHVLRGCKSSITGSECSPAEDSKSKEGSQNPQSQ
Procedure, shortened: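 Agonist mode cell assay in GripTite HEK293T cells expressing an ER-beta fusion that drives beta-lactamase from an Upstream Activator Sequence; 16 hr compound exposure at 37C, then 2 h LiveBLAzer B/G FRET substrate at room temperature, fluorescence read-out.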

[3] = target: Estrogen receptor beta (Homo sapiens) (UniProt Q92731); assay: qHTS assay to identify small molecule antagonists of the estrogen receptor beta (ER-beta) signaling pathway (AID 1259378; active = well fitted inhibition curve with a large enough effect in the signal ratio in the repeat runs, not every such curve was filed as active; the % refers to the signal ratio)
Procedure, shortened: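 ER-beta-UAS-bla HEK293T cells in 2% charcoal-stripped FBS medium treated with compound plus 1nM final 17-beta-estradiol for 16 hr at 37C. Beta-lactamase reporter read by FRET substrate fluorescence after 2 hours at room temperature.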

[4] = qHTS assay to identify small molecule agonists of the androgen receptor (AR) signaling pathway in the presence of an antagonist - cell viability counter screen (AID 1259379);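 also: MDA-kb2 human breast cancer cells carrying an MMTV luciferase reporter; series mostly up to about 92 µM; nearly all actives have a fitted effect of over 25% in size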
Procedure, shortened: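 MDA-kb2 viability measured by CellTiter-Fluor fluorescence in the same wells as the luciferase signal; nilutamide 3.0uM final; 15-point compound titration; 16 hr at 37C.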

[5] = qHTS assay to identify small molecule agonists of the estrogen receptor beta (ER-beta) signaling pathway - cell viability counter screen (AID 1259380); also: nearly all actives have a fitted effect of over 30% in size
Procedure, shortened: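 Measured: luminescence from CellTiter-Glo after 30 min at room temperature, added to wells already read for the LiveBLAzer FRET reporter (2 hr substrate); ER-beta-UAS-bla HEK293T cells had 16 hr compound treatment at 37C, 5% CO2.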

[6] = target: Androgen receptor (Homo sapiens) (UniProt P10275); assay: qHTS assay to identify small molecule agonists of the androgen receptor (AR) signaling pathway in the presence of an antagonist (AID 1259381; calls by dose curve; also: nearly all actives have a fitted effect of over 15% in size)
Chain of Androgen receptor (Homo sapiens) (P10275 whole entry, looked up): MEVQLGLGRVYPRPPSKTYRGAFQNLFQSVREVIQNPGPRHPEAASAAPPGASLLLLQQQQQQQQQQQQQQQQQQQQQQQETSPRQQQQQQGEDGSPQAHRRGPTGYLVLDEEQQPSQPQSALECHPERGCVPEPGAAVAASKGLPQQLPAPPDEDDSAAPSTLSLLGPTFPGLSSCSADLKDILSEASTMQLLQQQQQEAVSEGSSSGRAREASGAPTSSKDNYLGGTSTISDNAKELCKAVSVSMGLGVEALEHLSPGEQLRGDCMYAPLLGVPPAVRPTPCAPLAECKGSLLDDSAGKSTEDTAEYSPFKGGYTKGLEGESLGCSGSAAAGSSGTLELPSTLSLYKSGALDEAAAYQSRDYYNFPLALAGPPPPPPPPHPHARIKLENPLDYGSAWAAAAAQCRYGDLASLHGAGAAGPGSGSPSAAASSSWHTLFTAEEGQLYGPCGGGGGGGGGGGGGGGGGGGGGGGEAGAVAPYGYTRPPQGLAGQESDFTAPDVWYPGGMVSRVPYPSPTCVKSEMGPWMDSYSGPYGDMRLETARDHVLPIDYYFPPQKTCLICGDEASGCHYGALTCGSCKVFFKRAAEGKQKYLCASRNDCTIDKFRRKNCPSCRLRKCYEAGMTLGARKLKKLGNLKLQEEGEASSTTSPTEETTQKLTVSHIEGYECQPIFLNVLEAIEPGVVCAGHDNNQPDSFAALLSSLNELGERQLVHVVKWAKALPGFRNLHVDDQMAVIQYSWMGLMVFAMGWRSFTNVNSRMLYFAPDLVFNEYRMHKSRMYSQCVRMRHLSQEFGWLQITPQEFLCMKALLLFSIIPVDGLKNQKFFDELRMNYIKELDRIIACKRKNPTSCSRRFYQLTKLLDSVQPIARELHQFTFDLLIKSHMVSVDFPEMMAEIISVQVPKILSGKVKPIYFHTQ
Procedure, shortened: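 Luminescent ONE-Glo read, 30min at room temperature, follows 16hr compound exposure (15 concentrations) of MDA-kb2 cells at 37C, 0% CO2, with nilutamide added at 3.0uM final.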

[7] = qHTS assay to identify small molecule antagonists of the estrogen receptor beta (ER-beta) signaling pathway - cell viability counter screen (AID 1259382); also: series mostly up to about 92 µM; nearly all actives have a fitted effect of over 55% in size
Procedure, shortened: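 Readout: luminescence, CellTiter-Glo, same wells as bla assay. System: ER-beta-UAS-bla GripTite HEK293T, 2% charcoal-stripped FBS. Exposure: compounds plus 1nM 17-beta-estradiol, 16 hr, 37C.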

[8] = target: Estrogen receptor (Homo sapiens) (UniProt P03372); assay: qHTS assay to identify small molecule agonists of the estrogen receptor alpha (ER-alpha) signaling pathway in the presence of an antagonist (AID 1259383; calls by dose curve; also: top concentration of the series differs between compounds; nearly all actives have a fitted effect of over 15% in size)
Chain of Estrogen receptor (Homo sapiens) (P03372 whole entry, looked up): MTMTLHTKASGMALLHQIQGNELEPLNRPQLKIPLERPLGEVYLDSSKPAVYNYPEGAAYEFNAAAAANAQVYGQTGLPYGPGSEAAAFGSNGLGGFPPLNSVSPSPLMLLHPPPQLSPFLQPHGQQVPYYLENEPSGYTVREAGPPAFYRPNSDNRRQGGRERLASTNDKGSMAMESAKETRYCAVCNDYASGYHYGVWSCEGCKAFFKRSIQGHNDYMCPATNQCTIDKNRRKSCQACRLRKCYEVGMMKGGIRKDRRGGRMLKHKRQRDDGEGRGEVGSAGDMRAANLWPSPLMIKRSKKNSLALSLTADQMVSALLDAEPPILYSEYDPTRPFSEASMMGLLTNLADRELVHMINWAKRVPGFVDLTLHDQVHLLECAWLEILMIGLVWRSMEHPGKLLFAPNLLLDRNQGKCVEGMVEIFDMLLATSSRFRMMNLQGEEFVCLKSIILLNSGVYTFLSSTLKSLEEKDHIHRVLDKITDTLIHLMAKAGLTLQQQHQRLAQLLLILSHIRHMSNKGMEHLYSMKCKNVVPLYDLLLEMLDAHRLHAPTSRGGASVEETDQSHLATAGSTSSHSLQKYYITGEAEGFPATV
Procedure, shortened: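 Quantitative HTS confirmation: compounds titrated at 15 concentrations onto estrogen-deprived VM7Luc4E2 cells carrying a four-ERE luciferase construct, with ICI-182,780 present at 10.0nM final. Signal is luminescence after 22hr exposure.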

[9] = qHTS assay to identify small molecule agonists or antagonists of the thyroid stimulating hormone receptor (TSHR) signaling pathway - wild type cell line counter screen (AID 1259384; calls by dose curve)
Procedure, shortened: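 Wild-type Hek293 cells, 800/well, 18 h at 37C, then compound with Ro20-1724 for 30 min RT. cAMP by HTRF (cAMP-d2/anti-cAMP cryptate), 1 h RT, fluorescence read. 15 concentrations, triplicates.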

[10] = target: Thyrotropin receptor (Homo sapiens) (UniProt P16473); assay: qHTS assay to identify small molecule antagonists of the thyroid stimulating hormone receptor (TSHR) signaling pathway (AID 1259385; calls by dose curve; also: nearly all actives have a fitted effect of over 20% in size)
Chain of Thyrotropin receptor (Homo sapiens) (P16473 whole entry, looked up): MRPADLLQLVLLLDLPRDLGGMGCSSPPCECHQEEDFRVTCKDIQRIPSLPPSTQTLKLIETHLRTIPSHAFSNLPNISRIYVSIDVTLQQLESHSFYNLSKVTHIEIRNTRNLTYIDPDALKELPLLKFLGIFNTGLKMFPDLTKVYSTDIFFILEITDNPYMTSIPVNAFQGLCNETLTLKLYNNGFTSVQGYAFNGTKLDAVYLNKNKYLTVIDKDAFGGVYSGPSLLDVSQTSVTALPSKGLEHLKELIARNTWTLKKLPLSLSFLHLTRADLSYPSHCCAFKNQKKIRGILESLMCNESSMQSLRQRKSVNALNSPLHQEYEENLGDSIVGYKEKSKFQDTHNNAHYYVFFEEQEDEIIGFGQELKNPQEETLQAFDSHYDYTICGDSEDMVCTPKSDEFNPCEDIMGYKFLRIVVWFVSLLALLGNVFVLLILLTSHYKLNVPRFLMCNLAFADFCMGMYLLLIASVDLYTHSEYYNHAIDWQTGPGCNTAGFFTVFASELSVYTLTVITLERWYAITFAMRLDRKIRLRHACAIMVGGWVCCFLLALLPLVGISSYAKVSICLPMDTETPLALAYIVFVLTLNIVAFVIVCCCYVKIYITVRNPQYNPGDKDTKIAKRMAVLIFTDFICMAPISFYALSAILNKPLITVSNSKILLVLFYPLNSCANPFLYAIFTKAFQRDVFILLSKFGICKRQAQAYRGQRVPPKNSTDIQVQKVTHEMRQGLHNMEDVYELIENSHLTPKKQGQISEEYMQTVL
Procedure, shortened: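 TSHR-HEK293 cells (800/well) plated 18 h, then compounds with Ro20-1724 and TSH at 1.5 ng/mL final, 30 min at room temperature. cAMP quantified by HTRF (cAMP-d2/anti-cAMP-cryptate, 1 h); 15 concentrations in triplicate.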

[11] = qHTS assay to identify small molecule agonists of the estrogen receptor alpha (ER-alpha) signaling pathway in the presence of an antagonist - cell viability counter screen (AID 1259386);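 also: series mostly up to about 92 µM; cells exposed to compounds for 22 h at 37 °C before the viability read; nearly all actives have a fitted effect of over 30% in size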
Procedure, shortened: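 The test measures whether compounds kill ER-alpha reporter cells (VM7Luc4E2) under antagonist co-treatment (ICI-182,780, 10.0nM). Fluorescence from CellTiter-Fluor is read after a 22hr exposure.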

[12] = target: Progesterone receptor (Homo sapiens) (UniProt P06401); assay: qHTS assay to identify small molecule agonists of the progesterone receptor (PR) signaling pathway (AID 1346784; calls by dose curve; also: nearly all actives have a fitted effect of over 30% in size)
Chain of Progesterone receptor (Homo sapiens) (P06401 whole entry, looked up): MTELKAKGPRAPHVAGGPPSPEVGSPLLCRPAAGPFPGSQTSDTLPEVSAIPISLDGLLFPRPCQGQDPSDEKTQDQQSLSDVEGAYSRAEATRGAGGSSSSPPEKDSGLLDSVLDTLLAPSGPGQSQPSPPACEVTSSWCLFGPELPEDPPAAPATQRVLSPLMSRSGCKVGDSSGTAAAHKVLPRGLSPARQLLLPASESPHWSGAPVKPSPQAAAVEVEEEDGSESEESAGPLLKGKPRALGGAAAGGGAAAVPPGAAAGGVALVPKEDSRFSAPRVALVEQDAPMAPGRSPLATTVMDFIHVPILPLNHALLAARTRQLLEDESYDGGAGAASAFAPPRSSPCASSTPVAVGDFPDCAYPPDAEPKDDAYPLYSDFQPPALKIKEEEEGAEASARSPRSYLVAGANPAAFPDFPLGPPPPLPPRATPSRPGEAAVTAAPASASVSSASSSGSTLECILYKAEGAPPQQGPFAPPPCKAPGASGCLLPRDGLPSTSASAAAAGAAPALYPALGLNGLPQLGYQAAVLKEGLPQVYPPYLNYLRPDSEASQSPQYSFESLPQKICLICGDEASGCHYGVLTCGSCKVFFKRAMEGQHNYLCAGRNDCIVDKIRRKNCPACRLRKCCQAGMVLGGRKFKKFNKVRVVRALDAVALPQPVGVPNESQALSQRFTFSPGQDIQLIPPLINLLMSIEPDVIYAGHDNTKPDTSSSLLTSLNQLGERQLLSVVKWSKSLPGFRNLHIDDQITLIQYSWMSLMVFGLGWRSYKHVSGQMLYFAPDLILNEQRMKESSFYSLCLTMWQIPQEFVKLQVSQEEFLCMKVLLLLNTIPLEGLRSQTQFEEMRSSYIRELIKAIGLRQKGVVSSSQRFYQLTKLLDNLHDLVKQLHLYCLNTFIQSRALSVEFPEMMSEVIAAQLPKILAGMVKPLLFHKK
Procedure, shortened: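 Cells (PR-UAS-bla HEK 293T, GripTite) were plated in assay medium containing 2% charcoal-stripped FBS and incubated 6 hr. Test compounds in DMSO were added for 16 hr at 37C. FRET substrate was then loaded for 2 hr at room temperature before fluorescence reading.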

[13] = qHTS assay to identify small molecule antagonists of the progesterone receptor (PR) signaling pathway - cell viability counter screen (AID 1346798); also: series mostly up to about 92 µM; nearly all actives have a fitted effect of over 50% in size
Procedure, shortened: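 Counter screen for cytotoxicity: viability of PR-UAS-bla HEK293T cells was measured with CellTiter-Glo luminescence following 16 hr compound exposure in the presence of R5020.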

[14] = qHTS assay to identify small molecule agonists of the progesterone receptor (PR) signaling pathway - cell viability counter screen (AID 1346799; calls by dose curve; also: nearly all actives have a fitted effect of over 45% in size; also: potency is read from the fitted curve at half-maximal effect)
Procedure, shortened: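 Cells (PR-UAS-bla HEK293T) are plated at 3,000/well in 2% charcoal-stripped FBS medium, rested 6 hr, dosed and incubated 16 hr at 37C. CellTiter-Glo is then added and luminescence measured after 30 min at room temperature.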

[15] = qHTS assay to identify small molecule antagonists of the TGF-beta/Smad signaling pathway - cell viability counter screen (AID 1346824); also: nearly all actives have a fitted effect of over 50% in size
Procedure, shortened: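 SBE-bla HEK 293T cells, incubated overnight, then compound plus 0.25 ng/mL TGF-beta1 (stock added) for 5 hr at 37 C. Viability was read in the same wells by CellTiter-Glo luminescence after 30 min at room temperature.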

[16] = qHTS assay to identify small molecule agonists of the TGF-beta/Smad signaling pathway - cell viability counter screen (AID 1346829); also: top concentration of the series differs between compounds; nearly all actives have a fitted effect of over 45% in size
Procedure, shortened: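 Here the cytotoxicity of library compounds is measured in SBE-bla HEK 293T cells treated for 5 hr, using CellTiter-Glo added to wells already read for the beta-lactamase reporter.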

[17] = qHTS assay to identify small molecule agonists of the TGF-beta/Smad signaling pathway (AID 1346859; active = well fitted activation curve with a large enough effect in the signal ratio in the repeat runs, not every such curve was filed as active; the % refers to the signal ratio; also: series mostly up to about 77 µM)
Procedure, shortened: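 Reporter line: HEK 293T with stably integrated SBE-controlled beta-lactamase. Compound exposure lasts 5 hr at 37 C and 5% CO2; substrate loading follows for 2 hr at room temperature, with emission read at 460 and 530 nm.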

[18] = target: Thyrotropin-releasing hormone receptor (Homo sapiens) (UniProt P34981); assay: qHTS assay to identify small molecule antagonists of the thyrotropin-releasing hormone receptor (TRHR) signaling pathway (AID 1346877; active = well fitted inhibition curve with a large enough effect in the repeat runs, not every such curve was filed as active; also: series mostly up to about 51 µM)
Chain of Thyrotropin-releasing hormone receptor (Homo sapiens) (P34981 whole entry, looked up): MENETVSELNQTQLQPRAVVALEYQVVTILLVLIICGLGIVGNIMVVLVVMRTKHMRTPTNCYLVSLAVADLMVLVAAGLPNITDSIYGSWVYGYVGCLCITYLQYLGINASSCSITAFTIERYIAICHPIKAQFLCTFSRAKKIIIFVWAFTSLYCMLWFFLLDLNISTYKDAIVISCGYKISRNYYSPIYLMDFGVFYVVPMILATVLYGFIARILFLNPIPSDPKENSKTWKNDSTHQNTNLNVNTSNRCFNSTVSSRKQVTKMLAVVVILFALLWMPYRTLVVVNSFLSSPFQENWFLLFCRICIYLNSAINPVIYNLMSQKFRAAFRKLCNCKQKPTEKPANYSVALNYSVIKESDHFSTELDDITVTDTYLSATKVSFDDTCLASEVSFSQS
Procedure, shortened: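 Overnight-plated (18 h, 37 °C) HEK293 cells expressing TRHR were dye-loaded 2 h, treated with compound, then stimulated with TRH at 1 nM final. Fluorescence intensity was captured every second for 3 min.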

[19] = target: Thyrotropin-releasing hormone receptor (Homo sapiens) (UniProt P34981); assay: qHTS assay to identify small molecule agonists of the thyrotropin-releasing hormone receptor (TRHR) signaling pathway (AID 1346891; calls by dose curve;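 also: HEK293 cells expressing TRHR with calcium dye readout; series mostly up to about 58 µM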)
Procedure, shortened: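 Cells: TRHR-Hek293, seeded and incubated 18 h. Dye loading: 2 h at 37 °C. Compound added from DMSO stock by pin tool. Read-out: kinetic calcium fluorescence over 3 min.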

[20] = target: Progesterone receptor (Homo sapiens) (UniProt P06401); assay: qHTS assay to identify small molecule antagonists of the progesterone receptor (PR) signaling pathway (AID 1346795; active = well fitted inhibition curve with a large enough effect in the signal ratio in the repeat runs, not every such curve was filed as active; the % refers to the signal ratio)
Procedure, shortened: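 Antagonist mode: compounds tested against 1 nM (final) promegestone stimulation in HEK293T cells expressing PR-UAS-bla reporter, 16 hr at 37C, 5% CO2; beta-lactamase activity detected via B/G FRET substrate after 2 hr at room temperature.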

Compound	Potency [1]	Potency [2]	Potency [3]	Potency [4]	Potency [5]	outcome [6]	Potency [7]	Potency [8]	Potency [9]	Potency [10]	Potency [11]	Potency [12]	Potency [13]	Potency [14]	Potency [15]	Potency [16]	Potency [17]	Potency [18]	outcome [19]	Potency [20]
CCc1cccc(CC)c1N	inactive	inactive	inactive	inactive	inactive	inactive	inactive	inactive	inactive	inactive	inactive	inactive	inactive	inactive	inactive	inactive	inactive	–	–	–
CCCCCC(C)=O	inactive and 27.3 µM (active)	inactive	inactive	inactive	inactive	–	inactive	–	–	–	inactive	inactive	inactive	inactive and 61.1 µM (active)	inactive	inactive	inactive	inactive	inactive	–
CC(=O)C(C)C	inactive	inactive	inactive	inactive	inactive	–	inactive	inactive	–	–	inactive	inactive	inactive	inactive	inactive	inactive	inactive	inactive	inactive	–
CC(C)(CO)CO	inactive	inactive	inactive	inactive	inactive	inactive	–	inactive	inactive	inactive	inactive	inactive	inactive	inactive	inactive	inactive	inactive	inactive	inactive	–
CC(=O)OCCC(C)C	inactive	inactive	inactive	inactive	inactive	–	inactive	–	–	–	inactive	inactive	inactive	inactive	inactive	inactive	inactive	inactive	inactive	inactive
OCCOCCOCCOCCOCCO	inactive	inactive	inactive	inactive	inactive	–	inactive	–	inactive	inactive	inactive	inactive	inactive	inactive	inactive	inactive	inactive	inactive	inactive	–
Cc1cccc(C)c1[N+](=O)[O-]	inactive and 24.3 µM (active)	inactive	inactive	inactive	inactive	–	inactive	–	inactive	inactive	inactive	inactive	inactive	inactive	inactive	inactive	inactive	inactive	inactive	inactive
CCCCCCC(=O)O	inactive	inactive	inactive	inactive	inactive	–	–	inactive	inactive	inactive	inactive	inactive	inactive	inactive	inactive	inactive	inactive	–	–	inactive
Nc1cccc(C(F)(F)F)c1	inactive	inactive	inactive	inactive	inactive	–	inactive	inactive	inactive	inactive	inactive	inactive	inactive	inactive	inactive	inactive	inactive	inactive	inactive	inactive
COCN(COC)c1nc(N(COC)COC)nc(N(COC)COC)n1	inactive	inactive	inactive	inactive	inactive	–	inactive	inactive	inactive	inactive	inactive	inactive	inactive	inactive	inactive	inactive	inactive	inactive	inactive	inactive
C=CC(C)(C)C	inactive	inactive	inactive	inactive	inactive	–	inactive	inactive	inactive	inactive	inactive	inactive	inactive	inactive	inactive	inactive	inactive	–	–	inactive
OCc1ccc(Cl)cc1Cl	inactive	inactive	inactive	inactive	inactive	–	inactive	–	–	–	inactive	inactive	inactive	inactive	inactive	inactive	inactive	inactive	inactive	–
CN1Cc2c(N)cccc2C(c2ccccc2)C1 (stereo not given)	inactive	inactive	inactive	inactive	inactive	–	inactive	–	inactive	inactive	inactive	inactive	inactive	–	inactive	inactive	inactive	–	–	inactive
COc1cc(NC(=O)CC(C)=O)c(OC)cc1Cl	inactive	inactive	inactive	inactive	inactive	–	inactive	inactive	inactive	inactive	inactive	inactive	inactive	inactive	inactive	inactive	inactive	inactive	inactive	inactive
COc1c(Cl)ccc(Cl)c1C(=O)O	inactive	inactive	inactive	inactive	inactive	–	inactive	inactive	inactive	inactive	inactive	inactive	inactive	inactive	inactive	inactive	inactive	inactive	inactive	inactive
C[n+]1ccn(CCO)c1	inactive	inactive	inactive	inactive	inactive	–	inactive	–	–	–	inactive	inactive	inactive	inactive	inactive	inactive	inactive	inactive	inactive	–
Cc1ccc([N+](=O)[O-])cc1N	inactive	inactive	inactive	inactive	inactive	–	inactive	inactive	inactive	inactive	inactive	inactive	inactive	inactive	inactive	inactive	inactive	inactive	inactive	inactive
